Source: PubChem
Sampled rows, rich in hits. Any-hit rate of the full collection: about 0.64%.
PvdQ acylase: blocks Pseudomonas aeruginosa PvdQ acylase activity. purified PvdQ acylase, fluorescence plate reader. inhibition, % at 10 µM. 340,000 compounds, 0.063% hits. AID 488965; in the data active = inhibition above about 30%, passing the limit was not always enough;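 note: 0% = vehicle neutral wells and 100% = reference inhibitor wells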
AI-2 QS mod: Vibrio harveyi AI-2 quorum sensing modulation; Vibrio harveyi JMH597 AI-2 luminescence/OD600 ratio, 9 h; stronger effect = lower value; strain lacks LuxN and CqsS sensors; 0 = neutral-control median; activity change, % at 7.5 µM; 300,000 compounds, 0.4% hits; in the data active = activity change below about -75%, passing the limit was not always enough;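 note: luminescence divided by OD600 gain over 9 h not by final OD600 alone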
Vif inh: blocks HIV Vif function | inhibition, % at 7.49 µM | 340,000 compounds, 0.35% hits | HEK293T cells, Vif self-association by quenched fluorescence, imaging, 24 h; in the data active = inhibition above about 50%, passing the limit was not always enough
ERp5 block: inhibitors of human ERp5 | Q15084 | 350,000 compounds, 0.05% hits | AID 651711 | inhibition, % at 9.99 µM | ERp5 insulin aggregation, absorbance 650 nm, 90 min;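 active = mean replicate inhibition above about 25%, with every replicate also reaching it, limit read from the data, passing the limit was not always enough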
Target sequence (Q15084 whole entry, looked up): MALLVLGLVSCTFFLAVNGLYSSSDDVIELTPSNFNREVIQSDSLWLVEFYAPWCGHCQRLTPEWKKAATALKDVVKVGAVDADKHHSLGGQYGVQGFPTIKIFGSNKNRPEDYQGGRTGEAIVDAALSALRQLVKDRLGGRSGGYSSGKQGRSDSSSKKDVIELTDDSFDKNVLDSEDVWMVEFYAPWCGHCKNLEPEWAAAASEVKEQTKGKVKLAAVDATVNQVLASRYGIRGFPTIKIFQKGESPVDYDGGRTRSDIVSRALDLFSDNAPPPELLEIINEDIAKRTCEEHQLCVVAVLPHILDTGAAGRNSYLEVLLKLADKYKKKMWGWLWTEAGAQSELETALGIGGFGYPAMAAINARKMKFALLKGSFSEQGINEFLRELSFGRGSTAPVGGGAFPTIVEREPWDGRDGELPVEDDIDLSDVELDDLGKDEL
PDI inh: blocks human protein disulfide isomerase activity; P07237; PDI insulin aggregation turbidity, A650, 90 min; inhibition, % at 10 µM; 350,000 compounds, 0.052% hits; AID 588391;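 active = mean inhibition across replicates of 30% or more, whatever share of single replicates reach that level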
An asterisk follows results filed as active; · = not tested or not shown.

SMILES	PvdQ acylase	AI-2 QS mod	Vif inh	ERp5 block	PDI inh
COc1ccc(NC(=O)N(C)C[C@H]2Oc3c(NC(=O)C4CCOCC4)cccc3C(=O)N([C@@H](C)CO)C[C@H]2C)cc1	·	·	·	-1	·
CCOC(=O)c1c(C)[nH]c(-c2csc(N)n2)c1C	-9	·	112*	-6	-3
CSc1ccc(/C=C/C(=O)c2ccc(O)cc2)cc1	14	-93*	0	·	11
O=C1/C(=C/c2ccc(Br)cc2)Oc2cc(O)ccc21	10	15	-12	1	20
Cc1cccc2cc3c(N)c(C(=O)Nc4ccc(N5CCOCC5)cc4)sc3nc12	-1	3	-11	·	0
C[C@H](CO)N1C[C@H](C)[C@H](CN(C)C(=O)CN(C)C)Oc2cc(C3=CCCCC3)ccc2S1(=O)=O	·	·	·	1	·
C/C=C/c1ccc2c(c1)O[C@H](CN(C)Cc1ccncc1)[C@@H](C)CN([C@@H](C)CO)S2(=O)=O	·	·	·	6	·
C[C@@H]1CCCCO[C@@H](CN(C)C(=O)Nc2ccc3c(c2)OCO3)[C@H](C)CN([C@H](C)CO)C(=O)c2cc(NC(=O)CCC(F)(F)F)ccc2O1	·	·	·	-4	·
CCC1(CC)NC(=O)N(CC(=O)OC(C)C(=O)Nc2ccc(S(N)(=O)=O)cc2)C1=O (stereo not given)	·	·	-7	9	-5
Cc1ncc(CO)c(CNc2ccc(Oc3ccccc3)cc2)c1O	-8	-87*	·	-3	-3
C[C@H]1CN([C@@H](C)CO)C(=O)c2cccc(NS(=O)(=O)c3ccc(Cl)cc3)c2O[C@@H]1CN(C)C(=O)Nc1ccccc1	·	·	·	-9	·
C[C@H](CO)N1C[C@H](C)[C@@H](CN(C)C(=O)CN(C)C)Oc2cc(C#Cc3cccnc3)ccc2S1(=O)=O	·	·	·	-3	·
CCc1ccc(N2C(=O)/C(=C/c3cccs3)N(CC(=O)OC)C2=S)cc1	-2	12	116*	2	5
COc1ccc(S(=O)(=O)N[C@@H]2C=C[C@@H](CC(=O)N3CCN(c4ccccc4)CC3)O[C@H]2CO)cc1	·	·	·	-3	·
O=C1CCc2cc(S(=O)(=O)NCc3ccccc3Cl)cc3c2N1CC3	2	15	17	29*	6
O=C(C[C@H]1C[C@H]2c3cc(NC(=O)CC4CC4)ccc3O[C@H]2[C@@H](CO)O1)NCc1ccc(-c2ccccc2)cc1	·	·	·	53*	·
COc1ccc(Oc2ccc(/C=C/C(=O)c3ccc(O)cc3)cc2[N+](=O)[O-])cc1	-2	-6	-1	-48	99*
O=c1[nH]nc(-c2ccc(NCCCO)c([N+](=O)[O-])c2)c2ccccc12	-13	19	-1	0	-3
O=C(CSc1ncccn1)NC(=O)Nc1ccc2c(c1)OCCO2	-11	28	60*	1	3
O=C(/C=C/c1ccccc1)NCCC1=CCCCC1	-4	-86*	-6	9	2
N#Cc1ccc(-c2nc3ccc(Br)cc3c(=O)n2O)cc1	-13	-111*	37	0	-2
Cc1ccc(OCc2cc(C(=O)NCCc3cccnc3)no2)cc1C	-4	-84*	1	1	-1
CCn1nc(C)cc1-c1nnc(Sc2ncc([N+](=O)[O-])s2)n1C	-14	-238*	6	1	1
CC(C)Cn1c([N+](=O)[O-])nc2c1c(=O)[nH]c(=O)n2C	-7	49	11	-1	-2
CCCNC(=O)N(C)C[C@H]1Oc2cc(C#CC(C)(C)O)ccc2S(=O)(=O)N([C@H](C)CO)C[C@H]1C	·	·	·	0	·
SMILES	PvdQ acylase	AI-2 QS mod	Vif inh	ERp5 block	PDI inh
CCOc1ccc(S(=O)(=O)Nc2cccc(C(=O)N(C)CC(=O)Nc3ccc(OC)cc3)c2)cc1	-2	·	72*	5	0
CSc1cccc(N2CC(C(=O)NCCC3=CCCCC3)CC2=O)c1 (stereo not given)	-10	14	66*	1	1
CN1C(=O)C(C)(C)c2cc(S(=O)(=O)N3CCCCCC3)ccc21	0	7	88*	6	·
COc1cc(/C=C/C(=O)OCC(=O)N2CCCc3ccccc32)ccc1O	9	·	68*	-21	4
O=C(CCN1C(=O)/C(=C/C=C/c2ccccc2)SC1=S)Nc1cccnc1	-11	-7	57*	2	6
COc1cc(/C=C/C(=O)O)ccc1S(=O)(=O)N1CCCc2ccccc21	3	23	96*	3	-14
COc1ccc(S(=O)(=O)Nc2ccc3c(c2)C(=O)N([C@@H](C)CO)C[C@H](C)[C@H](CN(C)C(=O)Cc2ccccc2)OCCCC[C@@H](C)O3)cc1	·	·	·	3	·
O=C(Cc1ccc(Cl)cc1)N/N=C/c1ccccc1	18	-65	-11	2	-6
CCCc1ccc(Oc2cn[nH]c2-c2ccc(O)c(C)c2O)cc1	-3	-94*	-11	·	14
COc1ccc2nc(N3C(=O)C(O)=C(C(=O)c4ccco4)C3c3ccccc3OC)sc2c1 (stereo not given)	-1	20	82*	·	-1
O=c1c2ccc(Cl)cc2nc(-c2ccc([N+](=O)[O-])cc2)n1O	3	23	15	0	6
CO[C@H](CN(C)Cc1cc(F)ccc1F)[C@@H](C)CN([C@H](C)CO)S(=O)(=O)c1ccc(C)cc1	·	·	·	-2	·
O=C(Nc1ccccc1F)N1C[C@@H]2[C@H](c3ccccc31)[C@H](CO)N2C(=O)c1ccc(F)cc1	·	·	·	-5	·
CCOC(=O)c1cc(OC(=O)c2ccccc2OC)n(-c2ccccc2)n1	-7	25	78*	3	1
COC1=C(Br)C(=O)c2ncccc2C1=O	-10	·	-2	7	47*
COCCNc1oc(/C=C/c2ccccc2)nc1C#N	-19	13	55*	2	4
COC(=O)CSc1nc(C2CC2)cc(C(F)(F)F)c1C#N	-2	-7	79*	·	0
Cc1c2ccccc2c(C)c2c1ccc1ccccc12	-8	·	-4	2	4
O=C(N/N=C/c1ccc([N+](=O)[O-])o1)C(O)c1ccccc1 (stereo not given)	2	-89*	6	5	5
N/C(=N\OC(=O)c1ccccc1Cl)c1cccc([N+](=O)[O-])c1	-1	7	3	2	0
CCOC(=O)c1cnc(-c2ccccc2)nc1N	77*	17	·	2	0
O=C(C[C@H]1C[C@H]2c3cc(NC(=O)NC4CCCC4)ccc3O[C@H]2[C@@H](CO)O1)NC1CCCCC1	·	·	·	1	·
O=C(NC1CCCCCCC1)c1cccc(Cl)c1	74*	3	-3	2	3
COc1ccc(OCCNS(=O)(=O)c2ccccc2)cc1	-5	11	52*	·	5
COC(=O)C[C@H]1C[C@H]2c3cc(NC(=O)Cc4ccncc4)ccc3O[C@H]2[C@@H](CO)O1	·	·	-2	1	-2
Cc1ccc(C(=O)Cn2nnc(-c3ccccc3)n2)cc1	-10	-92*	-2	-2	-3
C#CCN1C(=O)S/C(=C/C=C/c2ccc(N(C)C)cc2)C1=O	-5	·	87*	·	10
